Here are results for 34 molecules from PubChem BioAssay (NCI).

Assay in all cases: NCI-60 one-dose screen, 48 h (100 = growth as untreated, 0 = no growth, -100 = all killed)
Settings in all cases: 10 µM unless noted

For assay [1], the system named is BT-549 breast.
The test system of assay [2] is MDA-MB-435 melanoma.
The subject of assay [3] is SW-620 colon.
The test system of assay [4] is MCF7 breast.
Assay [5] deals with HCT-116 colon.
The subject of assay [6] is HCC-2998 colon.
In assay [7] the test system is KM12 colon.

The panel holds about 83,000 compounds, 20% with a hit somewhere; the sample as a whole holds those more often.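 Percent growth is the endpoint: 0 to 100 indicates growth inhibition (40 means 60% inhibition), 0 means no net growth, and negative values indicate cell death.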 A number with no mark means an inactive call. The source made the active and inactive calls. The calls were made as follows: active = growth percent below 10; inactive = the rest.

`COc1ccc(NC(=O)c2sc3nc(C)c(C(C)=O)cc3c2N)cc1`: the growth was 86.5% in assay [1]; 93.2% in assay [2]; 97% in assay [3]; 95.7% in assay [4]; 88.6% in assay [5]; 103% in assay [6]. In addition, in assay [7], the growth was 105%.
As for `COc1cc(NC(=O)Nc2cnc(Nc3ccc(N4CCOCC4)cc3)nc2Oc2ccc(C(F)(F)F)cc2)cc(OC)c1`, the growth in assay [1] was 111%; in assay [2] it was 107%; in assay [3] it was 107%; in assay [4], 101%; in assay [5], 104%; in assay [6], 104%. Also, the growth in assay [7] is 103%.
On to `COc1ccc(C(=O)c2cc(F)c(F)c(OC)c2F)cc1OC(=O)CCl`, for which the growth in assay [1] is 36.3%; in assay [2], -27.7% (active); in assay [3] it was 20.6%; in assay [4] it was 19.2%; in assay [5] it was 20.5%; in assay [6] it was 79.5%. In addition, in assay [7], the growth is 31.1%.
For the molecule `Cc1cccc(C)c1Nc1nnc(-c2ccc(F)cc2)o1`, the growth was 107% in assay [1]; 103% in assay [2]; 98.1% in assay [3]; 96.6% in assay [4]; 101% in assay [5]; 99.4% in assay [6]. For the same molecule, in assay [7], the growth was 89.2%.
Consider `COC(=O)/C=C1\SC(=Nc2cccc(Cl)c2)N(CCc2c[nH]c3ccccc23)C1=O`, for which the growth in assay [1] is 44.8%; in assay [2], 42.7%; in assay [3] it was 40.5%; in assay [4], 20.1%; in assay [5], 38.2%; in assay [6] it was 52.9%. Also, the growth in assay [7] is 24.3%.
Turning to `Oc1c(CCl)cc(Cl)cc1Cc1cc(Cl)cc(Cc2cc(Cl)cc(CCl)c2O)c1O`, the growth in assay [1] was 23.9%; in assay [2], 44.1%; in assay [3], 25.5%; in assay [4] it was 8.55% (active); in assay [5] it was 3.12% (active); in assay [6] it was 19.5%. Moreover, the growth in assay [7] was 23.2%.
Turning to `OCCNc1nc(NCCO)nc(Nc2ccc(C3=NN(c4cc(Cl)cc(Cl)c4)C(c4ccccc4)C3)cc2)n1` (stereo not drawn), the growth is 59.4% in assay [1]; 49.5% in assay [2]; 60% in assay [3]; 16.3% in assay [4]; 33.8% in assay [5]; 52.8% in assay [6]. Further, the growth in assay [7] was 27.9%.
As to `CCOC(=O)c1cnn(-c2nc(-c3ccc(F)cc3)c(C#N)c(N3CCOCC3)n2)c1N`, the growth in assay [1] is 95.6%; in assay [2], 99.1%; in assay [3] it was 104%; in assay [4], 89.9%; in assay [5], 99.5%; in assay [6] it was 111%. The growth in assay [7] is 105%.
As to `COC(=O)c1oc2c(C(=O)/C=C/c3ccc(OC)cc3)c(OCCCN3CCCCC3)ccc2c1C`, the growth in assay [1] is 22.9%; in assay [2] it was 6.56% (active); in assay [3], -17.9% (active); in assay [4], 6.82% (active); in assay [5] it was 1.36% (active); in assay [6] it was -45% (active). The growth in assay [7] was -11.5% (active).
Take `COC(=O)/C=C1\SC(=Nc2ccc(C(F)(F)F)cc2)N(CCc2c[nH]c3ccccc23)C1=O`: the growth in assay [1] was -21.8% (active); in assay [2], -85.1% (active); in assay [3] it was -76.1% (active); in assay [4], -7.91% (active); in assay [5], -63.4% (active); in assay [6], -90.6% (active). Further, in assay [7], the growth is -62.8% (active).
`C=C(C)[C@@H]1CC[C@]2(C(=O)N3CCN(C)CC3)CC[C@]3(C)[C@H](CC[C@@H]4[C@@]5(C)C/C(=C/c6ccco6)C(=O)C(C)(C)[C@@H]5CC[C@]43C)[C@@H]12`: the growth in assay [1] was 79.5%; in assay [2] it was 72.8%; in assay [3], 74%; in assay [4], 36.1%; in assay [5], 46.9%; in assay [6] it was 92.3%. In assay [7], the growth is 72.5%.
As to `Nc1ccccc1NC(=O)c1ccc(CSc2nc(N3CCOCC3)c3cccn3n2)cc1`, the growth in assay [1] is 15.3%; in assay [2] it was -21.2% (active); in assay [3], 9.25% (active); in assay [4] it was 10.3%; in assay [5], 6.78% (active); in assay [6], 17.6%. For the same molecule, the growth in assay [7] is 16.6%.
Regarding `CC(=O)c1c(OCC#N)ccc2c(C)cc(=O)oc12`, the growth in assay [1] is 118%; in assay [2], 107%; in assay [3] it was 96.8%; in assay [4], 99.2%; in assay [5], 101%; in assay [6] it was 109%. Besides, the growth in assay [7] is 107%.
As to `CCCNc1nc(C)[nH]c(=O)c1S`, the growth is 113% in assay [1]; 105% in assay [2]; 121% in assay [3]; 111% in assay [4]; 108% in assay [5]; 112% in assay [6]. The growth in assay [7] is 107%.
Regarding `CCN(CC)c1ccc2c(c1)Oc1nc(N)c(C#N)c(N)c1C2Sc1ccc(OC)cc1` (stereo not drawn), the growth in assay [1] is -0.405% (active); in assay [2], -26.8% (active); in assay [3], -8.27% (active); in assay [4] it was 0.303% (active); in assay [5], 2.7% (active); in assay [6], -49.2% (active). Moreover, the growth in assay [7] was -33% (active).
For the molecule `NC(N)=NC(N)=Nc1cc2ccccc2c2ccccc12`, the growth in assay [1] is 36.1%; in assay [2], 68.9%; in assay [3], 22.9%; in assay [4], 2.2% (active); in assay [5] it was -44.5% (active); in assay [6] it was 26.2%. In assay [7], the growth was 47%.
With `COc1cc(C2=NNC(c3ccc(N(C)C)cc3)C2)cc(OC)c1OC` (stereo not drawn), the growth in assay [1] is 35.1%; in assay [2] it was 19%; in assay [3] it was 20%; in assay [4], 20.2%; in assay [5] it was 9.9% (active); in assay [6] it was 7.82% (active). Further, the growth in assay [7] was 14.4%.
With `O=C(O)c1cc(N=Nc2ccc(-c3ccc(N=Nc4c(S(=O)(=O)O)cc5ccc(Nc6ccccc6)cc5c4O)cc3)cc2)ccc1O`, the growth was 115% in assay [1]; 106% in assay [2]; 102% in assay [3]; 92.3% in assay [4]; 105% in assay [5]; 89.8% in assay [6]. Also, the growth in assay [7] is 99.6%.
Consider `C(=C\c1cn(-c2ccccc2)nc1-c1ccccc1)/c1nnc(-c2c[nH]c3ccccc23)o1`, for which the growth is 81% in assay [1]; 49% in assay [2]; 45.8% in assay [3]; 34.3% in assay [4]; 24.7% in assay [5]; 97.3% in assay [6]. For the same molecule, the growth in assay [7] was 37.9%.
As to `O=C(Nc1cc(Nc2ncccc2-c2ncnc3nc[nH]c23)ccc1F)c1cc(C(F)(F)F)cc(C(F)(F)F)c1`, the growth is -25.2% (active) in assay [1]; 6.76% (active) in assay [2]; 13.1% in assay [3]; -2.67% (active) in assay [4]; -43% (active) in assay [5]; -83.4% (active) in assay [6]. For the same molecule, in assay [7], the growth is -55.9% (active).
With `COc1ccc(C(C)c2cc(OC)c(OC)c(OC)c2)cc1` (stereo not drawn), the growth in assay [1] was 24.6%; in assay [2], -42.6% (active); in assay [3], 27%; in assay [4], 13.8%; in assay [5] it was 4.67% (active); in assay [6], 30.2%. Besides, in assay [7], the growth was 9.1% (active).
`N#Cc1nc(-c2ccccc2)oc1S(=O)(=O)NCC(c1ccc(Cl)cc1)N1CCCCC1` (stereo not drawn): the growth in assay [1] is 77.6%; in assay [2], 64.3%; in assay [3], 26.5%; in assay [4], 35%; in assay [5] it was 27.3%; in assay [6] it was 107%. The growth in assay [7] is 80.6%.
Regarding `Cc1cccc(C)c1NCc1nnc(-c2ccc(O)cc2)o1`, the growth was 97.1% in assay [1]; 99.1% in assay [2]; 100% in assay [3]; 90.6% in assay [4]; 102% in assay [5]; 100% in assay [6]. Further, the growth in assay [7] was 97%.
On to `C=C1C(=O)O[C@H]2[C@H]1CC/C(COC(=O)NCC(=O)Nc1ccc(OC)c(C(N)=O)c1O)=C\CC[C@@]1(C)O[C@@H]21`, for which the growth is 47.4% in assay [1]; 56.3% in assay [2]; 10.6% in assay [3]; 18.6% in assay [4]; 36% in assay [5]; 102% in assay [6]. For the same molecule, the growth in assay [7] is 92.8%.
For `COc1ccc(Cc2nc(C#N)c(N3CCN(c4ccc(F)cc4)CC3)o2)cc1`, the growth in assay [1] was 94.5%; in assay [2] it was 84.6%; in assay [3], 97.7%; in assay [4], 79.7%; in assay [5], 78.2%; in assay [6], 93.8%. The growth in assay [7] was 78.8%.
As for `COc1ccc(Nc2nc(SCC(C)C)nc(-c3ccc(F)cc3)c2C#N)cc1`, the growth was 75.5% in assay [1]; 9.54% (active) in assay [2]; 47.9% in assay [3]; 29.1% in assay [4]; 35.7% in assay [5]; 92.8% in assay [6]. Further, the growth in assay [7] is 44.4%.
On to `C#C[C@@]1(O)[C@@H](CO)O[C@@H](n2cc(-c3ccco3)c3c(N)ncnc32)[C@@H]1O`, for which the growth in assay [1] is 58.5%; in assay [2], 66.4%; in assay [3] it was 63.5%; in assay [4], 13.9%; in assay [5], 68%; in assay [6], 56.4%. The growth in assay [7] was 18.2%.
As to `N#Cc1c(-c2ccc(F)cc2)nc(N=Nc2c(O)[nH]c3ccccc23)nc1N1CCOCC1`, the growth was 91.4% in assay [1]; 67.7% in assay [2]; 66.7% in assay [3]; 64.4% in assay [4]; 47.2% in assay [5]; 96.2% in assay [6]. For the same molecule, the growth in assay [7] was 75.1%.
Consider `CCOC(=O)NCCc1nc2c([nH]1)c(=O)n(C)c(=O)n2C`, for which the growth in assay [1] is 97.6%; in assay [2] it was 101%; in assay [3] it was 103%; in assay [4] it was 95.4%; in assay [5], 92.7%; in assay [6], 99.7%. Also, the growth in assay [7] is 101%.
For the molecule `CN1C(=O)c2cc(Cl)nc3c(NC(=O)c4cccc(Cl)c4)c(Cl)c(NC(=O)c4cccc(Cl)c4)c1c23`, the growth in assay [1] is -8.59% (active); in assay [2], 3.49% (active); in assay [3], -58.3% (active); in assay [4], 18.1%; in assay [5], -56.2% (active); in assay [6] it was 9.23% (active). The growth in assay [7] was 64.3%.
`Nc1ccccc1NS(=O)(=O)c1ccc(Cl)cc1`: the growth in assay [1] is 101%; in assay [2], 90.6%; in assay [3], 99.3%; in assay [4], 94%; in assay [5], 97%; in assay [6] it was 84.4%. Further, the growth in assay [7] is 100%.
As for `COc1ccc2nc3c(n2c1)C(=O)C(=O)c1ccccc1-3`, the growth in assay [1] was -72.3% (active); in assay [2], -91.8% (active); in assay [3], -61.8% (active); in assay [4], -53.1% (active); in assay [5], -2.17% (active); in assay [6], -13.5% (active). Moreover, in assay [7], the growth was 23.1%.
On to `CN(C)[C@@H]1C(=O)C(C(N)=O)=C(O)[C@@]2(O)C(=O)C3=C(O)c4c(O)cc(CN5CCc6ccccc6C5)c(Cl)c4C[C@H]3C[C@@H]12`, for which the growth in assay [1] is -83.3% (active); in assay [2] it was -75.7% (active); in assay [3] it was -72.4% (active); in assay [4] it was -68.8% (active); in assay [5] it was -90.5% (active); in assay [6], -67.1% (active). The growth in assay [7] is -82.9% (active).
Take `CN(C)C1=NCCN1`: the growth in assay [1] is 97.5%; in assay [2], 110%; in assay [3] it was 106%; in assay [4], 97.2%; in assay [5], 98.7%; in assay [6] it was 101%. In addition, the growth in assay [7] is 100%.
